HT1080-NT tox – kills 2HG-producing HT-1080-NT fibrosarcoma cells; Potency, µM (highest dose often 46.1 µM), most hits filed as cytotoxic; 360,000 tested, 1.6% active; HT-1080-NT fibrosarcoma viability, CellTiter-Glo ATP luminescence, 48 h;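 note: NT is the 2HG producing partner of a matched IDH1 knockdown line; nearly all actives have a fitted effect of over 55% in size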
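Toxicity toward the 2HG-producing NT line was scored as %Activity, normalised to DMSO and no-cell wells, from CellTiter-Glo luminescence after 48 hours' treatment.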
HT1080 IDH1KD tx – HT-1080 IDH1 knockdown cell toxicity (counter line). HT-1080 IDH1 knockdown viability, ATP luminescence, 48 h. Potency, µM (doses to about 46.1 µM), most hits filed as cytotoxic. 360,000 tested, 2% active. AID 686971
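Knockdown cells (IDH1KD HT-1080) received compounds 2 h after plating at 750 cells/well and were kept 48 h at 37 °C in 5% FBS RPMI. A CellTiter-Glo luminescence read gave % activity for curve fitting.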
TDP1 cell CPT – growth inhibition of DT40 Tdp1-/-;hTDP1 cells with camptothecin (screen for TDP1 inhibitors) | Potency, µM (highest dose often 46.2 µM), most hits filed as inhibitors | AID 686979 | 420,000 tested, 12% active | chicken DT40 Tdp1-/-;hTDP1 cells + 20 nM CPT, ATP luminescence, 48 h; note: nearly all actives have a fitted effect of over 55% in size
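Cell growth measured by CellTiter-Glo luminescence after a minimum 48 h, 37 C compound exposure with 20 nM CPT in Tdp1-knockout DT40 cells stably expressing hTDP1, seeded 400/well; qHTS titration format.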
12-LOX inh – blocks human arachidonate 12S-lipoxygenase. P18054. purified 12hLO, xylenol orange hydroperoxide absorbance. Potency, µM (highest dose often 108 µM), most hits filed as inhibitors. 580,000 tested, 1.1% active
Target sequence (P18054 whole entry, looked up): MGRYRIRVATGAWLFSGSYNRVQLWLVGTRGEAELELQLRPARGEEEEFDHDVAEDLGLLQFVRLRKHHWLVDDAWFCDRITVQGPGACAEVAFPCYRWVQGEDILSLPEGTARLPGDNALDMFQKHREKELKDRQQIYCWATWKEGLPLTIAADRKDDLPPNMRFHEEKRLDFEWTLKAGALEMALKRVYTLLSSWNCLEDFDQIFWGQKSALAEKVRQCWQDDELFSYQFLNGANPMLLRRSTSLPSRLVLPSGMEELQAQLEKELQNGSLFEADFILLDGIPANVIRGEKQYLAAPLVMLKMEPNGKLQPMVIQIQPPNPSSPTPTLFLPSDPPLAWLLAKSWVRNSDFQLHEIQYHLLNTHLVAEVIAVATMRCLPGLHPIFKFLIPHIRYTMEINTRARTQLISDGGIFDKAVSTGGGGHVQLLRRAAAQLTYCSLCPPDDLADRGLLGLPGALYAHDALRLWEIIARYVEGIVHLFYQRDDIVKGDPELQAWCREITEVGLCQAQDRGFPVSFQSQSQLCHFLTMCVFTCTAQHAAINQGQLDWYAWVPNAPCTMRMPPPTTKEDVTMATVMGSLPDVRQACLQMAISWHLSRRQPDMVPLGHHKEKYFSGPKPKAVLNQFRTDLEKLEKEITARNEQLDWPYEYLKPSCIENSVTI
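Purified human 12hLO (150 nM final) in 25 mM Hepes, 0.01% Triton X-100, pH 7.0 was preincubated 15 min at room temperature with compound. Then 40 uM arachidonic acid was added, 30 min. Hydroperoxide was read by Fe-XO absorbance ratio 573/405 nm.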
IL1B secr inh – inhibitors of inflammasome signaling (IL-1 beta secretion); activity change, % at 57.5 µM; THP-1 LPS/ATP IL-1B secretion, AlphaLISA, 16 h; active compounds read low; 360,000 tested, 4.7% active; in the data active = activity change below about -50%; inconclusive = mostly about -30% to -49%
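Secreted IL-1B measured by AlphaLISA bead assay after 16 h compound exposure of THP-1 cells; compounds (final up to 57.5 uM) added 1 h before LPS (250 ng/mL) and ATP (1.25 mM) stimulation; lower signal means less secretion.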
DT40 TDP1 no CPT – qHTS for Inhibitors of human tyrosyl-DNA phosphodiesterase 1 (TDP1): qHTS in cells in absence of CPT; 420,000 tested, 15% active; AID 686978, 2013; Potency, µM (series often up to 46.2 µM), hits mostly inhibitors; DT40 Tdp1-/- hTDP1 cells, no CPT, ATP luminescence, 48 h; note: nearly all actives have a fitted effect of over 55% in size
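Camptothecin absent (DMSO only). Human TDP1-complemented DT40 knockout cells, 400 cells/well, 37 °C for minimum 48 hr; ATP measured via CellTiter-Glo, 30 min dark incubation, luminescence.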
Large screens that a line does not name were inactive. Shown is part of a subset that was picked to be rich in hits. Unless noted, calls come from the whole dose curve; as a rule, active = well fitted curve in the direction sought with a large enough effect; inconclusive = small, poorly fitted or top-dose-only effect, or another doubt; inactive = no such curve, though single readings can be large; an effect the other way counts as inactive or inconclusive.

CN1CCN(c2ccc(NC(=O)c3ccc(Cl)cc3Cl)cc2)CC1	none
O=C(CCl)N(C/C=C/c1ccccc1)c1ccc2c(c1)OCCO2	HT1080-NT tox 10µM, HT1080 IDH1KD tx inconclusive, TDP1 cell CPT 3.7µM, 12-LOX inh inconclusive, IL1B secr inh -115, DT40 TDP1 no CPT 6.5µM
O=C(c1ccc(-n2cncn2)c([N+](=O)[O-])c1)N1CCN(S(=O)(=O)c2ccccc2Br)CC1	TDP1 cell CPT inconclusive, DT40 TDP1 no CPT inconclusive
C/C(=N/O)c1ccc2c(c1)NC(=O)CO2	none (no result: HT1080-NT tox, HT1080 IDH1KD tx, TDP1 cell CPT, IL1B secr inh, DT40 TDP1 no CPT)
Cc1ccc(C)c(N2CCN(S(=O)(=O)c3ccc(C(=O)N(C)C)s3)CC2)c1	TDP1 cell CPT 18µM, DT40 TDP1 no CPT 16µM (no result: HT1080-NT tox, HT1080 IDH1KD tx, IL1B secr inh)
O=C(c1ccc(S(=O)(=O)N2CCCCC2)cc1)N1CCN(CCN2C(=O)c3cccc4cccc(c34)C2=O)CC1	TDP1 cell CPT 13µM, DT40 TDP1 no CPT 12µM
CCn1c2ccccc2c2cc(NC(=O)c3cccc([N+](=O)[O-])c3C)ccc21	HT1080-NT tox 23µM, HT1080 IDH1KD tx 13µM, TDP1 cell CPT inconclusive, 12-LOX inh inconclusive, DT40 TDP1 no CPT 15µM
Cc1ccc(S(=O)(=O)CC(=O)N2CCCCCC2)cc1	none
COc1ccc(OC)c(NC(=O)c2ccc3c(c2)OCO3)c1	none
Cn1c(=O)c2c(-c3ccccc3)n(-c3ccc(N)cc3)cc2n(C)c1=O	TDP1 cell CPT inconclusive, 12-LOX inh inconclusive, DT40 TDP1 no CPT 15µM
Cc1ccc(C(=O)N/N=C2/CC(=O)CC(C)(C)C2)cc1Br	none (no result: HT1080-NT tox, HT1080 IDH1KD tx, TDP1 cell CPT, IL1B secr inh, DT40 TDP1 no CPT)
Cc1ccc2cc(CN(Cc3cccs3)Cc3nnnn3CC3CCCO3)c(=O)[nH]c2c1C (configuration not stated)	TDP1 cell CPT inconclusive, DT40 TDP1 no CPT 18.4µM
O=C1CO[C@H]2CN(c3ncccn3)C[C@H]2N1CC1CCCCC1	12-LOX inh 28.2µM (no result: HT1080-NT tox, HT1080 IDH1KD tx, TDP1 cell CPT, IL1B secr inh, DT40 TDP1 no CPT)
Cc1cccc(C)c1OCc1nnc(NC(=O)CSc2ccc(Cl)cc2)s1	TDP1 cell CPT inconclusive, DT40 TDP1 no CPT inconclusive
Cc1cc(C)cc(OCC(=O)N2CCC(c3nc4ccccc4o3)CC2)c1	TDP1 cell CPT inconclusive, DT40 TDP1 no CPT 16.4µM (no result: HT1080-NT tox, HT1080 IDH1KD tx, IL1B secr inh)
COc1ccc(S(=O)(=O)N(CC(=O)NCc2cccnc2)c2ccc(C)cc2)cc1OC	none
COCCCNC(=O)Nc1ccc2nc(N3CCOCC3)cc(C)c2c1	none (no result: HT1080-NT tox, HT1080 IDH1KD tx, TDP1 cell CPT, IL1B secr inh, DT40 TDP1 no CPT)
Cn1cc(CN2CCCC(C(=O)Nc3ccc(-c4cccc(F)c4)cc3)C2)cn1 (configuration not stated)	HT1080 IDH1KD tx inconclusive, TDP1 cell CPT 21µM, DT40 TDP1 no CPT 12µM
Cc1cc(C)c(NC(=O)C(C)n2nnc3sc(-c4ccccc4)cc3c2=O)c(C)c1 (configuration not stated)	TDP1 cell CPT inconclusive, 12-LOX inh inconclusive (no result: HT1080-NT tox, HT1080 IDH1KD tx, IL1B secr inh)
COc1ccc(-n2nc(C(=O)NCCc3cccc(C)c3)c3c4ccccc4n(C)c3c2=O)cc1Cl	none (no result: HT1080-NT tox, HT1080 IDH1KD tx, IL1B secr inh)
CCCN1CCC(=O)N([C@H](CSc2ccc(C)cc2)CC(C)C)CC1	TDP1 cell CPT 21µM, DT40 TDP1 no CPT 16µM
CCCCNC(=O)N1CCC2(CC1)SCC(=O)N2c1ccc(OC)cc1	none (no result: HT1080-NT tox, HT1080 IDH1KD tx, TDP1 cell CPT, IL1B secr inh, DT40 TDP1 no CPT)
COc1ccc(CCNC(=O)CN2C(=O)c3ccccc3S2(=O)=O)cc1	12-LOX inh inconclusive
CCCCCNC(=O)C(c1ccc(C(F)(F)F)cc1)n1c(=O)c(-c2ccco2)nc2ccccc21 (configuration not stated)	HT1080-NT tox inconclusive, TDP1 cell CPT inconclusive, 12-LOX inh 45µM, DT40 TDP1 no CPT 18µM
O=C(OCC(=O)N1CCOCC1)c1cc2ccccc2[nH]1	none (no result: HT1080-NT tox, HT1080 IDH1KD tx, TDP1 cell CPT, IL1B secr inh, DT40 TDP1 no CPT)
CN1C(=O)CS(=O)(=O)C12CCN(C(=O)c1ccc3c(c1)OCO3)CC2	none (no result: HT1080-NT tox, HT1080 IDH1KD tx, TDP1 cell CPT, IL1B secr inh, DT40 TDP1 no CPT)
Cc1ccc(-n2nc(C(=O)N(C)c3ccc(C)c(C)c3)c3c4ccccc4n(C)c3c2=O)cc1	TDP1 cell CPT 16µM, DT40 TDP1 no CPT 13µM (no result: HT1080-NT tox, HT1080 IDH1KD tx, IL1B secr inh)
Cc1cc(/C=N/NC(N)=S)c(C)n1-c1ccc(Cl)cc1	TDP1 cell CPT 11.6µM, 12-LOX inh inconclusive, DT40 TDP1 no CPT 18.4µM
